# Results filed as inconclusive are left out. Active and inactive are the calls of the source. The calls were made as follows, unless noted: active = hit-call score of the fitted dose curve at least 0.9, where 1 is the maximum; inconclusive = response in the unintended direction; inactive = score below 0.9.
# Tests used:
# [1] = ATG_Oct_MLP_CIS: Attagene CIS-FACTORIAL HepG2 Assay for human Octamer-Binding Transcription Factor (Oct) (AID 2282993; active = hit-call score of the fitted dose curve at least 0.9, where 1 is the maximum; inactive = score below 0.9); settings: HepG2 Attagene cis-factorial Oct reporter, mRNA; actives raise or lower the signal
# How it was run: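 HepG2 cells transiently transfected with cis-promoter-driven multiplexed reporter transcription units, dosed for 24 h. Reporter mRNA quantified by RT-PCR, fluorescent labelling, HpaI digestion and capillary electrophoresis; bidirectional fits versus DMSO baseline.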
# [2] = target: Cellular tumor antigen p53 (Homo sapiens) (UniProt P04637); assay: ATG_p53_CIS: Attagene CIS-FACTORIAL HepG2 Assay for human p53 Transcription Factor (AID 2282994; active = hit-call score of the fitted dose curve at least 0.9, where 1 is the maximum; inactive = score below 0.9); settings: HepG2 p53 cis-element reporter, Attagene mRNA; actives raise or lower the signal
# Sequence of Cellular tumor antigen p53 (Homo sapiens) (P04637 whole entry, looked up): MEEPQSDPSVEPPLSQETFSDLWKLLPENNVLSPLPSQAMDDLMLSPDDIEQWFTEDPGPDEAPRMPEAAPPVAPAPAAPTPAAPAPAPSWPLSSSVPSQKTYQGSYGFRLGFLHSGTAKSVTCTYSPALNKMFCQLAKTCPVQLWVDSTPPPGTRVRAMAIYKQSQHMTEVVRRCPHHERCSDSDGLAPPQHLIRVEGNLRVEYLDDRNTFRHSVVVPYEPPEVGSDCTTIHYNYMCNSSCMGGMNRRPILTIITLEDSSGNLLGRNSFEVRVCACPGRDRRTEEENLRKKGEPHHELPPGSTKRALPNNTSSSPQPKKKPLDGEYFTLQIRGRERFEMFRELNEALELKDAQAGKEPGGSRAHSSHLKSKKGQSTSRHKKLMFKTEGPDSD
# How it was run: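 Multiplexed reporter mRNA assay in human HepG2 liver cells; cis-regulated units report endogenous factor activity. Values come from bidirectional curve fitting against DMSO negative control after 24 h treatment.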
# [3] = target: human Peroxisome Proliferator-activated Receptor alpha (PPARa), PPARA (gene 5465) (UniProt Q07869); assay: ATG_PPARa_TRANS: Attagene TRANS-FACTORIAL HepG2 Assay for human Peroxisome Proliferator-activated Receptor alpha (PPARa) (AID 2283001);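 as to AC50: potency for gain of reporter signal over DMSO so agonist or activator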
# Sequence of human Peroxisome Proliferator-activated Receptor alpha (PPARa), PPARA (gene 5465) (Q07869 whole entry, looked up, the tested form may be a part): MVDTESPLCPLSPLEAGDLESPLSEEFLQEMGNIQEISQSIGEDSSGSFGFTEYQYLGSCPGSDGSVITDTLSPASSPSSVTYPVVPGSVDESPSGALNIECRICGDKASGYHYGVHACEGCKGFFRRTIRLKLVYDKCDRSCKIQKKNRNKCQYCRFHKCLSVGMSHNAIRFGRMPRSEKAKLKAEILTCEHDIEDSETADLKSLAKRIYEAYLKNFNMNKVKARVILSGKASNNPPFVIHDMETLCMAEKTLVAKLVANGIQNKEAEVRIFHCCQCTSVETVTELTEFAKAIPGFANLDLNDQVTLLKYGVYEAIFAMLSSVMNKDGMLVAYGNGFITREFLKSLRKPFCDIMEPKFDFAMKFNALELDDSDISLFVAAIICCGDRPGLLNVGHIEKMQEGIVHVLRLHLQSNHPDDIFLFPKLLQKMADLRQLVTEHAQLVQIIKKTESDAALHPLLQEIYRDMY
# How it was run: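 Measures transcriptional activity of an exogenous chimeric PPARa-Gal4 protein in transiently transfected HepG2 cells after 24 h dosing. Reporter mRNA quantified via RT-PCR and capillary electrophoresis; DMSO served as negative control.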
# [4] = target: Nuclear receptor subfamily 1 group I member 2 (Homo sapiens) (UniProt O75469); assay: ATG_PXR_TRANS: Attagene TRANS-FACTORIAL HepG2 Assay for human Pregnane X Receptor (PXR) (AID 2283008)
# Sequence of Nuclear receptor subfamily 1 group I member 2 (Homo sapiens) (O75469 whole entry, looked up, the tested form may be a part): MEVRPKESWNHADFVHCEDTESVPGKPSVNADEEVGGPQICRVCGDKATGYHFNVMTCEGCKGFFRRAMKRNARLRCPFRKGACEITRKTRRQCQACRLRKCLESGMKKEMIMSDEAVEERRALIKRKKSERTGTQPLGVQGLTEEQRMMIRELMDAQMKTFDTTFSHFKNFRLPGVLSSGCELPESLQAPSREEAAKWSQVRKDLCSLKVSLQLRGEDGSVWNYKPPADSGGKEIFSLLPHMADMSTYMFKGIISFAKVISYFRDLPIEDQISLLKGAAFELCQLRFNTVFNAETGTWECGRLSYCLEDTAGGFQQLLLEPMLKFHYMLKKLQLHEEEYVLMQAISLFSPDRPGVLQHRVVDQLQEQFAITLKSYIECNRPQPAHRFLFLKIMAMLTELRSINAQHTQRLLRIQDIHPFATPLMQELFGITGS
# How it was run: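 Measures mRNA induction of a GAL4-UAS-driven reporter in human HepG2 cells transiently expressing PXR fused to Gal4, following 24 h treatment. DMSO served as negative control and baseline.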
# [5] = target: Retinoic acid receptor RXR-alpha (Homo sapiens) (UniProt P19793); assay: ATG_RXRa_TRANS: Attagene TRANS-FACTORIAL HepG2 Assay for human Retinoid X Receptor alpha (RXRa) (AID 2283012)
# How it was run: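 HepG2 cells transiently transfected with multiplexed GAL4-UAS reporter units and chimeric NR-GAL4 fusions, dosed 24 h. Reporter mRNA measured by RT-PCR, FAM labelling, HpaI digestion and capillary electrophoresis; gain-of-signal fitted relative to DMSO baseline.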
# [6] = target: human RAR-related Orphan Receptor beta (RORb), RORB (gene 6096) (UniProt Q92753); assay: ATG_RORb_TRANS: Attagene TRANS-FACTORIAL HepG2 Assay for human RAR-related Orphan Receptor beta (RORb) (AID 2283010)
# Sequence of human RAR-related Orphan Receptor beta (RORb), RORB (gene 6096) (Q92753 whole entry, looked up, the tested form may be a part): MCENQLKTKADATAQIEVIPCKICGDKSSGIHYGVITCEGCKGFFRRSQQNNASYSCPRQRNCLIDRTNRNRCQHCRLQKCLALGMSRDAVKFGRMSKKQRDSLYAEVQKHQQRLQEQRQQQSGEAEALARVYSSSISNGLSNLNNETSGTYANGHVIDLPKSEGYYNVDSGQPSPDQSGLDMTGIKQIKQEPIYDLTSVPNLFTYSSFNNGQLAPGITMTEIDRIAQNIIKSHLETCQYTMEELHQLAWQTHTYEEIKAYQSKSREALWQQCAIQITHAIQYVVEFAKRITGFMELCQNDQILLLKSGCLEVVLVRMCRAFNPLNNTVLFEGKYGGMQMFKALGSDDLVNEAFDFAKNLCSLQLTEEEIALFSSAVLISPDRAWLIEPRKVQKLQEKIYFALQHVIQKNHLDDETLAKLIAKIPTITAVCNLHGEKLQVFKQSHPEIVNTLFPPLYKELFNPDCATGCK
# How it was run: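 HepG2 cells were transiently transfected with multiplexed GAL4-UAS reporter units expressing chimeric nuclear receptor–GAL4 proteins, then dosed for 24 h. Reporter mRNA was quantified by RT-PCR with fluorescent labelling and capillary electrophoresis; gain of signal was fitted relative to DMSO.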
# [7] = target: human RAR-related Orphan Receptor gamma (RORg), RORC (gene 6097) (UniProt P51449); assay: ATG_RORg_TRANS: Attagene TRANS-FACTORIAL HepG2 Assay for human RAR-related Orphan Receptor gamma (RORg) (AID 2283011)
# Sequence of human RAR-related Orphan Receptor gamma (RORg), RORC (gene 6097) (P51449 whole entry, looked up, the tested form may be a part): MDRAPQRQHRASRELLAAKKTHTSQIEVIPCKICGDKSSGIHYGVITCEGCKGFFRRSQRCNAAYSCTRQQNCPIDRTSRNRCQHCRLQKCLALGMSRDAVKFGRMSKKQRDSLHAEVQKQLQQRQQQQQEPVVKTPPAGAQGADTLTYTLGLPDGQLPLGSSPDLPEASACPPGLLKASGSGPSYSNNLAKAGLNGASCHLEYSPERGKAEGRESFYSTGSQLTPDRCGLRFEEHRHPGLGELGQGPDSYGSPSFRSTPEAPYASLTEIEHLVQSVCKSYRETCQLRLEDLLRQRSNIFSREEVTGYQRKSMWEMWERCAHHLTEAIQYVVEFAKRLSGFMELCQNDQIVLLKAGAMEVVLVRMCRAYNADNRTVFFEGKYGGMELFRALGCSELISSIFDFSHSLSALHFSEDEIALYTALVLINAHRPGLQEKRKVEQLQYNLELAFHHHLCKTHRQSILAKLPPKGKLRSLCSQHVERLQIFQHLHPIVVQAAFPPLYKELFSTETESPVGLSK
# How it was run: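 Activity is scored as increase in GAL4-UAS reporter mRNA over DMSO, detected by fluorescent RT-PCR and capillary electrophoresis in HepG2 cells transiently expressing a RORg-Gal4 chimera, 24 h after dosing.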
# [8] = target: human Retinoic Acid Receptor beta (RARb), RARB (gene 5915) (UniProt P10826); assay: ATG_RARb_TRANS: Attagene TRANS-FACTORIAL HepG2 Assay for human Retinoic Acid Receptor beta (AID 2283004)
# Sequence of human Retinoic Acid Receptor beta (RARb), RARB (gene 5915) (P10826 whole entry, looked up, the tested form may be a part): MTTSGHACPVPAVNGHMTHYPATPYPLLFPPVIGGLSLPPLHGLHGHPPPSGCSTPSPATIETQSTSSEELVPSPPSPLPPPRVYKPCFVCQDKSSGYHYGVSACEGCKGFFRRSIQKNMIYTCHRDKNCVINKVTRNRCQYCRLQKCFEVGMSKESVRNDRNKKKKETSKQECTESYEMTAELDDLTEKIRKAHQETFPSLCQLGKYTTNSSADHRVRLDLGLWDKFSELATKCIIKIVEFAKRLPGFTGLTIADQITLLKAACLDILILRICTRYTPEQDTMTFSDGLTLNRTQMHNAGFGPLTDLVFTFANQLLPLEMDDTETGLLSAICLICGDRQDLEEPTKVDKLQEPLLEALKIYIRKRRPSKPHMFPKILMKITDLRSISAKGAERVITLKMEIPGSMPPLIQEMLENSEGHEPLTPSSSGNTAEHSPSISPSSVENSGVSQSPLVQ
# How it was run: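 HepG2, transient MRTU transfection, NR–Gal4 chimera, 24 h treatment; RT-PCR plus CE fluorescence detection of reporter mRNA; gain of signal vs DMSO.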
# [9] = target: Retinoic acid receptor alpha (Homo sapiens) (UniProt P10276); assay: ATG_RARa_TRANS: Attagene TRANS-FACTORIAL HepG2 Assay for human Retinoic Acid Receptor alpha (RARa) (AID 2283005)
# Sequence of Retinoic acid receptor alpha (Homo sapiens) (P10276 whole entry, looked up, the tested form may be a part): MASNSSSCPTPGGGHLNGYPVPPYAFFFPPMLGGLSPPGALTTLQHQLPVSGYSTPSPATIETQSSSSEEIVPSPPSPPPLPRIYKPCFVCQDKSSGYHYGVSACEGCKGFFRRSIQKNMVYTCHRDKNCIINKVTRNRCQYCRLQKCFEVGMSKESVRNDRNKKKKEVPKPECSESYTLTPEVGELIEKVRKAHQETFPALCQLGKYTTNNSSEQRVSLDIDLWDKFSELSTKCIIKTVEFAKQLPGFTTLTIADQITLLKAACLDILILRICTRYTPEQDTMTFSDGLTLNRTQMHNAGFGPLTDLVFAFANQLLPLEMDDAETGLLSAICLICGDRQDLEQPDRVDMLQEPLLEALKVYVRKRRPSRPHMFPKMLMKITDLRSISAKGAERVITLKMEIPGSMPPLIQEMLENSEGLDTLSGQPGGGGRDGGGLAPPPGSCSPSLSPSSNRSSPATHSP
# How it was run: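 HepG2 transiently transfected with multiplex GAL4-UAS reporter units including a human RARa–GAL4 chimera; 24 h compound exposure. Reporter mRNA quantified by RT-PCR, 6-FAM labeling and capillary electrophoresis; gain of signal versus DMSO.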
# [10] = target: human Retinoic Acid Receptor gamma (RARg), RARG (gene 5916) (UniProt P13631); assay: ATG_RARg_TRANS: Attagene TRANS-FACTORIAL HepG2 Assay for human Retinoic Acid Receptor gamma (RARg) (AID 2283009)
# Sequence of human Retinoic Acid Receptor gamma (RARg), RARG (gene 5916) (P13631 whole entry, looked up, the tested form may be a part): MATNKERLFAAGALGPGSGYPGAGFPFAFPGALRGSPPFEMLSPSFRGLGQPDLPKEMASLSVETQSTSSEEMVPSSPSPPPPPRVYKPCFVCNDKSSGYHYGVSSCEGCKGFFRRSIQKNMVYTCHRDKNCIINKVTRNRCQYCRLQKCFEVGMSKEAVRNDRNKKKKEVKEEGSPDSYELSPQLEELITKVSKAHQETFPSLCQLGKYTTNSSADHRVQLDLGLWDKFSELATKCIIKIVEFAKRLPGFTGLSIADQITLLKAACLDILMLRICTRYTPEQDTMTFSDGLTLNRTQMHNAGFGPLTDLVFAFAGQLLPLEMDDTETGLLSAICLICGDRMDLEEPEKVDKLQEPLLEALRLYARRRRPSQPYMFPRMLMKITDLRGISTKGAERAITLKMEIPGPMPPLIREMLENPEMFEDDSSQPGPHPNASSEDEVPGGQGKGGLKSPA
# How it was run: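 HepG2 cells transiently transfected with multiplexed reporter units expressing chimeric RARg-GAL4 and GAL4-UAS-driven reporters; 24 h compound exposure. Reporter mRNA quantified by RT-PCR with fluorescent labelling and capillary electrophoresis; gain-of-signal fitted relative to DMSO baseline.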
# [11] = target: human Retinoid X Receptor beta (RXRb), RXRB (gene 6257) (UniProt P28702); assay: ATG_RXRb_TRANS: Attagene TRANS-FACTORIAL HepG2 Assay for human Retinoid X Receptor beta (RXRb) (AID 2283013)
# Sequence of human Retinoid X Receptor beta (RXRb), RXRB (gene 6257) (P28702 whole entry, looked up, the tested form may be a part): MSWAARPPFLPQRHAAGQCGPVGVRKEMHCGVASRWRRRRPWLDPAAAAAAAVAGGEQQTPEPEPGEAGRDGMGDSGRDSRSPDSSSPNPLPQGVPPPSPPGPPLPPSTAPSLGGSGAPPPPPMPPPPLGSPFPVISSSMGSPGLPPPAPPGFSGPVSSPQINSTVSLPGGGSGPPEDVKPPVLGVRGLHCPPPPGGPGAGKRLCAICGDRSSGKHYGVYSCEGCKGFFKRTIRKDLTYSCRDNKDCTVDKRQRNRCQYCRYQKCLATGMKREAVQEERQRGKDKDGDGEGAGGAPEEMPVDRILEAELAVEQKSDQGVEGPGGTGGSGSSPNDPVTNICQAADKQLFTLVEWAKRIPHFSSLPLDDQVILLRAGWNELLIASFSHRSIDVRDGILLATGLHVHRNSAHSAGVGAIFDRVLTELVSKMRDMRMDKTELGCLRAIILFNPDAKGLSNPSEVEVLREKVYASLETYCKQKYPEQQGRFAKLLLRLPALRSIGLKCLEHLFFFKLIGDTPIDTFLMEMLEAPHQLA
# How it was run: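 HepG2 cells transiently transfected with multiplexed reporter units driven by GAL4-UAS and exogenous chimeric NR-Gal4 proteins; treated 24 h. Reporter mRNA measured by RT-PCR, 6-FAM labelling and capillary electrophoresis; gain-of-signal fitted versus DMSO baseline.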
# [12] = target: human Thyroid Receptor alpha (THRa1), THRA (gene 7067) (UniProt P10827); assay: ATG_THRa1_TRANS: Attagene TRANS-FACTORIAL HepG2 Assay for human Thyroid Receptor alpha (THRa1) (AID 2283014)
# How it was run: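 First, HepG2 cells receive multiple GAL4-UAS reporter units and the chimeric receptor. They are then dosed for 24 h, after which RNA is reverse-transcribed, amplified, labelled, HpaI-cut and sized by capillary electrophoresis; gain relative to DMSO is scored.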
# [13] = target: human Peroxisome Proliferator-activated Receptor delta (PPARd), PPARD (gene 5467) (UniProt Q03181); assay: ATG_PPARd_TRANS: Attagene TRANS-FACTORIAL HepG2 Assay for human Peroxisome Proliferator-activated Receptor delta (PPARd) (AID 2283002)
# How it was run: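 HepG2 cells transiently transfected with GAL4-UAS multiplexed reporter units driven by exogenous chimeric NR-GAL4 proteins; 24 h compound exposure. Reporter mRNA measured by RT-PCR, 6-FAM primer extension, HpaI digestion and capillary electrophoresis; gain of signal fitted relative to DMSO.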
# [14] = target: Peroxisome proliferator-activated receptor gamma (Homo sapiens) (UniProt P37231); assay: ATG_PPARg_TRANS: Attagene TRANS-FACTORIAL HepG2 Assay for human Peroxisome Proliferator-activated Receptor-gamma (PPARg) (AID 2283007)
# Sequence of Peroxisome proliferator-activated receptor gamma (Homo sapiens) (P37231 whole entry, looked up, the tested form may be a part): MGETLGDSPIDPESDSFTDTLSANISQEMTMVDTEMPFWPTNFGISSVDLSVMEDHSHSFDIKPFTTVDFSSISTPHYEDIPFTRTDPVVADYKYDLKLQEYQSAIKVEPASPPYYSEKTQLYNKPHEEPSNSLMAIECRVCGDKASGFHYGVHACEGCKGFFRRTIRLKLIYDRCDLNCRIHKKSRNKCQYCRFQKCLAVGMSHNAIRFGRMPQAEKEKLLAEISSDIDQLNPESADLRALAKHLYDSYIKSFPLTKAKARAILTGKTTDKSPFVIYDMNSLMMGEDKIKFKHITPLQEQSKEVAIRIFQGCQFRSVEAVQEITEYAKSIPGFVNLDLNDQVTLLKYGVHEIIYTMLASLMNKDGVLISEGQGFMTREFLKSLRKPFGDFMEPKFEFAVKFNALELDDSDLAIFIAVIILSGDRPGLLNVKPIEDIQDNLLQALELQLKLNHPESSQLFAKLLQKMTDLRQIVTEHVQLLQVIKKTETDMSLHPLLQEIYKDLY
# How it was run: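 A TRANS-format multiplexed reporter assay measures activity of an exogenous chimeric NR-Gal4 protein in HepG2 cells. After 24 h of chemical exposure, reporter transcripts are amplified, fluorescently labelled and sized by capillary electrophoresis, with gain of signal scored against DMSO.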
smiles,measurement,setting,value
C=CCc1ccccc1O,outcome,[1],inactive
same,outcome,[2],inactive
same,outcome,[3],inactive
same,outcome,[4],inactive
same,outcome,[5],inactive
Brc1ccc(Oc2c(Br)cc(Br)cc2Br)c(Br)c1,outcome,[1],inactive
same,outcome,[2],inactive
same,outcome,[3],inactive
same,outcome,[4],inactive
same,outcome,[6],inactive
same,outcome,[7],inactive
same,outcome,[5],inactive
O=S1OC[C@@H]2[C@H](CO1)[C@]1(Cl)C(Cl)=C(Cl)[C@@]2(Cl)C1(Cl)Cl (stereo partly specified),AC50,[1],100 µM (active)
same,outcome,[2],inactive
same,outcome,[8],inactive
same,outcome,[9],inactive
same,AC50,[4],4.5 µM (active)
same,outcome,[10],inactive
same,outcome,[5],inactive
same,outcome,[11],inactive
same,outcome,[12],inactive
O=[N+]([O-])c1cc([As](=O)(O)O)ccc1O,outcome,[1],inactive
same,outcome,[2],inactive
same,outcome,[13],inactive
same,outcome,[4],inactive
same,outcome,[6],inactive
same,outcome,[12],inactive
CC(C)CP(=S)(S)CC(C)C,outcome,[1],inactive
same,outcome,[2],inactive
same,outcome,[8],inactive
same,outcome,[9],inactive
same,outcome,[14],inactive
same,AC50,[4],59.1 µM (active)
same,outcome,[10],inactive
same,outcome,[6],inactive
same,outcome,[5],inactive
same,outcome,[11],inactive
CCCCOP(=O)(CCCC)OCCCC,outcome,[1],inactive
same,outcome,[2],inactive
same,outcome,[8],inactive
same,AC50,[14],38.4 µM (active)
same,AC50,[4],8.52 µM (active)
same,outcome,[6],inactive
same,outcome,[5],inactive
C=CCOC(N)=O,outcome,[1],inactive
same,outcome,[2],inactive
same,outcome,[8],inactive
same,outcome,[9],inactive
same,outcome,[14],inactive
same,outcome,[10],inactive
same,outcome,[7],inactive
same,outcome,[12],inactive
CC(=Cc1ccccc1)[N+](=O)[O-],outcome,[1],inactive
same,AC50,[2],18 µM (active)
same,AC50,[3],11.1 µM (active)
same,AC50,[14],3.91 µM (active)
same,outcome,[6],inactive
FC(F)OCC(F)(F)C(F)(F)F,outcome,[1],inactive
same,outcome,[2],inactive
same,outcome,[13],inactive
same,outcome,[8],inactive
same,outcome,[4],inactive
same,outcome,[5],inactive
same,outcome,[11],inactive
CCCCCCCCCCCCBr,outcome,[1],inactive
same,outcome,[2],inactive
same,outcome,[3],inactive
same,AC50,[14],43.3 µM (active)
same,outcome,[11],inactive
CCCCS(=O)(=O)Cl,outcome,[1],inactive
same,outcome,[2],inactive
same,outcome,[13],inactive
same,outcome,[4],inactive
same,outcome,[6],inactive
same,outcome,[7],inactive
CNC(=O)O/N=C/C(C)(C)S(C)(=O)=O,outcome,[1],inactive
same,outcome,[2],inactive
same,outcome,[3],inactive
same,outcome,[6],inactive
same,outcome,[11],inactive
same,outcome,[12],inactive
ClCCN1CCOCC1,outcome,[1],inactive
same,outcome,[2],inactive
same,outcome,[13],inactive
same,outcome,[7],inactive
CC(C)CC(C)(c1ccc(O)cc1)c1ccc(O)cc1,AC50,[1],17 µM (active)
same,AC50,[2],11.1 µM (active)
same,outcome,[13],inactive
same,outcome,[8],inactive
same,outcome,[9],inactive
same,AC50,[14],11.1 µM (active)
same,AC50,[4],1.47 µM (active)
same,outcome,[10],inactive
same,outcome,[5],inactive
same,outcome,[12],inactive
O=NN1CCOCC1,outcome,[1],inactive
same,outcome,[2],inactive
same,outcome,[3],inactive
same,outcome,[14],inactive
same,outcome,[5],inactive
same,outcome,[12],inactive
COC(F)(C(F)(F)C(F)(F)F)C(F)(C(F)(F)F)C(F)(F)F (stereo unspecified),outcome,[1],inactive
same,outcome,[2],inactive
same,outcome,[13],inactive
same,outcome,[8],inactive
same,outcome,[9],inactive
same,outcome,[14],inactive
same,outcome,[4],inactive
same,outcome,[10],inactive
same,outcome,[7],inactive
same,outcome,[12],inactive

# Reference: PubChem BioAssay (EPA / NIEHS)
